PubChem BioAssay

How the values were obtained:
[1] = target: Tumor necrosis factor receptor superfamily member 10B (Homo sapiens) (UniProt O14763); test: caspase-8 TRAIL sensitization, hit retest, confirmation, cell-based, NB7+caspase-8, with/without TRAIL, luminescence panel (AID 651596); conditions: NB7 neuroblastoma + caspase-8, TRAIL sensitization, luminescence viability, with TRAIL, mean of runs, at 10 µM, stronger effect = higher value
[2] = as above; conditions: NB7 neuroblastoma + caspase-8, without TRAIL, luminescence viability, without TRAIL, mean of runs, at 10 µM

Chain of Tumor necrosis factor receptor superfamily member 10B (Homo sapiens) (O14763 whole entry, looked up): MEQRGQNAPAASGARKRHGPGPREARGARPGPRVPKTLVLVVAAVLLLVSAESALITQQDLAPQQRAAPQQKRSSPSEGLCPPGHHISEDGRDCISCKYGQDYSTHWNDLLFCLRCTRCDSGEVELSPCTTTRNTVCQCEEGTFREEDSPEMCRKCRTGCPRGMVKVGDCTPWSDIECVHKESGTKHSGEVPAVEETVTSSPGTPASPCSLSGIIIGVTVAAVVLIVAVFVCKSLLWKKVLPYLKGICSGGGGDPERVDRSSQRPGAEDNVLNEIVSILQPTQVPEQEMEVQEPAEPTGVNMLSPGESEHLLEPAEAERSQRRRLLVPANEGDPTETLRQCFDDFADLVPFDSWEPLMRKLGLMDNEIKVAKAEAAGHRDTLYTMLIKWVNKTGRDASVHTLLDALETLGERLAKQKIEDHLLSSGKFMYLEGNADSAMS

SMILES	activity [1] [%]	activity [2] [%]
O=C(CCl)Nc1cccc(Oc2ccccc2)c1	97.7	97.7
Cc1ccc(-n2c(-c3ccc(Br)cc3)c[n+]3c2CCc2ccc4cccnc4c2-3)cc1	70.2	63
CCN1CCN(c2ccc(S(=O)(=O)N3CCCCC3)cc2NC(=O)c2ccc([N+](=O)[O-])o2)CC1	59.8	61.9
CCCCCCCCOC(=O)c1cc([N+](=O)[O-])c(Sc2ncnc3nc[nH]c23)c([N+](=O)[O-])c1	64.1	62
COc1ccccc1C=C1CCc2ccccc2C1=O	78.4	74.3
O=[N+]([O-])c1c(Nc2cccc(O)c2)cc(Cl)c2nonc12	97	99.5
C/C(=N\Nc1nc2ccccc2[nH]1)c1cc2ccccc2o1	47.5	43.7
Cc1ccc2sc(NC(=O)CSc3nc(C)cc(C)c3C#N)nc2c1	71.5	57.3
CCN1CCN(c2ccc(S(=O)(=O)N3CCCCC3)cc2NC(=O)/C=C/c2ccc(OC(F)F)cc2)CC1	3.5	5.28
O=C(N/N=C/c1ccc2ncccc2c1)c1ccco1	75.7	70.7
C#CC(=O)N(c1ccc(OC)cc1OC)C(C(=O)NC1CCCC1)c1cccs1 (stereo not drawn)	99	99.6
CCCCCN=Cc1c(C)[nH]n(-c2nc3ccccc3s2)c1=O	95.5	95.9
COc1ccc(-c2ccc3c(c2)S(=O)(=O)c2cccc(C(=O)NCCOc4ccccc4Cl)c2C3=O)cc1OC	91.2	77.8
CCOc1cccc2sc(N(CCCN(C)C)C(=O)c3ccc(S(=O)(=O)N4CCc5ccccc5C4)cc3)nc12	55.9	73.7
COc1ccc(C(=O)Nc2cc(C)on2)cc1	49.3	38.6
NC(=O)c1ccsc1NC(=O)c1ccc2c(c1)CCCC2	89.5	86.7
CC(C)c1ccc(/C=C/c2ccc(=O)n(C)n2)cc1	68.1	66.6
Cc1ccnc(NC(=O)c2ccc(OCC3CCCO3)cc2)c1 (stereo not drawn)	94.4	93.9
Nc1nc(Nc2ccc(Cl)cc2)nc2ccccc12	84.4	83.5
NC(Cc1ccc(Cl)cc1)c1csc(NC(=O)NCC2CCCCC2)n1 (stereo not drawn)	58.4	88.1
CCOc1cc(NC2CS(=O)(=O)CC2O)c(OCC)cc1NC(=O)c1ccccc1 (stereo not drawn)	-26.1	-33.2
CCCCCC(=O)N1C[C@H](n2cc(COC(=O)c3ccccc3)nn2)[C@@H](O)C[C@@H]1c1ccc(Cl)cc1	72.6	61
CC(=O)CSc1nc2cc3c(cc2cc1C#N)OCCO3	49.6	35.5
C=CCOc1cccc(/C=C/c2nc3ccccc3c(=O)[nH]2)c1	66.8	64.8
COC(=O)c1ccc(-c2nc3cc(N)ccc3o2)cc1	61.9	44.6

SMILES	activity [1] [%]	activity [2] [%]
COc1ccc(C(=O)O/N=C(\N)Cc2ccc(Cl)cc2)cc1OC	99.3	95.8
COc1ccc(C(=O)Nc2nnc(SCC(=O)NCc3ccco3)s2)c(OC)c1	65.7	61.2
O=C(N/N=C/c1cccs1)c1ccc2c(c1)OCO2	71.7	66
Cc1nc2cc(NC(=O)c3ccc(Br)s3)ccc2s1	71.4	63.1
COc1ccc(NC(=O)c2cc3ccc(O)cc3o/c2=N\O)cc1	77.8	77.1
O=C(C#Cc1ccccc1)c1ccccc1	54	96.6
O=C(Nc1ccc2c(c1)OCCO2)c1cc2ccccc2o1	82	76.8
COC(=O)c1ccc2nc(-c3ccc4c(c3)OCO4)cn2c1	74.5	76
CCOc1ccc(OCC)c(NC(=O)C2CCN(c3nn4c(=O)cc(C)nc4s3)CC2)c1	82	81.3
COC(=O)c1cccc(NC(=O)c2cc3ccccc3o2)c1	57.4	58.6
O=C(Nc1ccccc1)c1nc[nH]c1C(=O)Nc1ccccc1F	62	62.5
c1ccc2nc(-c3ccc(N4CCOCC4)cc3)ccc2c1	72.2	69
CCC(=O)Nc1cc2nn(-c3ccccc3)nc2cc1Cl	67.5	65.9
C=CCOC(=O)c1sc(NC(=O)c2ccco2)nc1C	39.1	40.2
O=C(Nc1ccc(Cl)cc1)Nc1ccccc1C(=O)O	58.3	45.1
Cc1ccc(C(=O)Nc2ccc3c(c2)OCCO3)c(C)c1	91.6	91.5
Cc1cc(C(=O)COC(=O)c2cccn2C)c(C)n1Cc1ccco1	54.5	39.2
O=C(NC(=S)Nc1ccccn1)c1ccccc1	77.8	76.8
CCc1ccc(C(=O)Nc2cc(C)ccc2F)s1	-9.2	27.4
C=CCc1ccccc1OCC(=O)N/N=C/c1ccc(OC(C)=O)cc1OC(C)=O	-0.55	27.2
Cc1cc(C(=O)COC(=O)c2cccnc2Cl)c(C)n1C	62.8	40.4
O=C(Nc1nc(=O)c2ccccc2s1)c1ccc(F)cc1	64.8	72.2
COc1cc(/C=N/NC(=O)COc2ccc(C)cc2)ccc1OC(=O)c1cccs1	58.4	48.5
O=C(CCl)Nc1ccccc1Sc1ccccc1	83.2	87.8
